The results in this text go back to PubChem BioAssay (NCI).

The structures appear in SMILES notation. About 79,000 compounds went through this panel and 15% of them were active in at least one assay; those are over-represented in the sample as a whole. A number with no mark means an inactive call. Active and inactive are the calls of the source. Cut-off read from the data, not from the text of the source: active = growth inhibition above about 70%; inactive = the rest.

One test is described as follows: NCI Yeast Anticancer Drug Screen. Data for the mec2-1 strain (AID 157). The note with it: S. cerevisiae mec2-1 strain, at 50.0 µM, stronger effect = higher value. In a few lines:
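Test agents were screened against the mec2-1 yeast strain, with defined DNA repair or cell cycle alteration. Growth was scored as inhibition against vehicle-only controls.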
Regarding `Cn1c(NC(=O)C(=O)NC23CC4CC(CC(C4)C2)C3)nc2ccccc21`, the growth inhibition is -11.4%.

On to `CCCc1[nH]nc(CCC(=O)N(Cc2ccccc2)Cc2ccccc2)c1CC`, for which the growth inhibition is -26.4%.

For the compound `COC1OC(CO)C(O)C2OCCOCCOC3C(OC)OC(CO)C(O)C3OCCOCCOC12` (stereo not given), the growth inhibition was -4.4%. Turning to `CCCCCCC(=O)NC(O)C(Cl)(Cl)C(C)Cl` (stereo not given), the growth inhibition was -6.6%. On the same count and under the same terms, the result for `COc1ccc(N=C(N)N2CCCc3ccccc32)cc1` reads 17.9%; that for `CCCCCCCCCCCCCCCCCCCC/C=C/C1CC(=O)OC1=O` (stereo not given), -6%. Same read-out and setting: the result for `COS(=O)(=O)Cc1ccccc1` reads -15%; that for `O=C1CCCNC(=O)CCCN1`, -9.55%; that for `CCCN(CCC)CCCCCCCCN`, -13.2%. As for `Brc1ccc2nc(-c3ccccc3)c3ccccc3c2c1`, the growth inhibition is -0.45%. The same measure, in the same setting: to `CCCCc1noc(N)c1SCC` belongs 9.5%; to `N#Cc1c(-c2ccccc2)c[nH]c1/N=C/N`, -16.8%; to `C/C(N=NC(=S)N1CCCC1)=C1\C=CC=CN1O`, -8.35%. On the same count and under the same terms, to `Cc1cc(C)n(C2OC(CO)C(O)C(O)C2O)c(=S)c1C#N` (stereo not given) belongs 14.8%; to `CCOC(=O)c1cn2ccccc2c1C(=O)OCC`, -3.1%; to `CCOC(=O)C(C(=O)OCC)C(=O)c1cc(OC)c(OC)c(OC)c1`, 10.6%.

With `CN(C)C(=O)c1ccccc1`, the growth inhibition was 6.25%. `C=C1C(=O)OC2CC(C)C3CC(O)OC(OCC)C3(C)CC12` (stereo not given): the growth inhibition was 20.3%.

As to `COc1ccc(C(=O)c2ccccc2)c(OC(=O)Nc2ccc(Cl)cc2)c1`, the growth inhibition was -3.4%. As for `Cc1nnc2sc(Cl)nn12`, the growth inhibition is 48.8%. Same read-out and setting: to `COc1cc(C(C)Cl)ccc1OC(=O)c1ccccc1` (stereo not given) belongs -5%. For the compound `CN(C)CCCNC=O`, the growth inhibition was -10.9%. Same read-out and setting: to `CC1CC[N-]C(N)N1.CC1CC[N-]C(N)N1.[Cl][Pd][Cl]` (stereo not given) belongs -0.4%.

Another test is described as follows: NCI Yeast Anticancer Drug Screen. Data for the sgs1 mgt1 strain (AID 161).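 Note: 0% = growth of cultures given vehicle only.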 The note with it: S. cerevisiae sgs1 mgt1 strain, at 50.0 µM, stronger effect = higher value. In short, it runs like this:
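Genetically altered yeast, compound exposure, growth inhibition relative to vehicle.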
Consider `Oc1ccc2c(c1)CCC2`, for which the growth inhibition was -1.3%. Still for that read-out and setting: the result for `Cc1ccc(S(=O)(=O)N2CC(CCl)N(S(=O)(=O)c3ccc(C)cc3)CC2CCl)cc1` (stereo not given) reads 20.6%. Same read-out and setting: to `CC/C(CC(=O)CCC(=O)Nc1ccccc1[N+](=O)[O-])=N/NC(=O)C[n+]1ccccc1` belongs -56.1%.

In the case of `c1cnc(NC(Nc2cnccn2)C2CCCCC2)cn1`, the growth inhibition is -6.6%. Still for that read-out and setting: to `CC(=O)Oc1cccc2c(/C=N/NC(N)=S)ncc(C)c12` belongs 86.7% (active). For `COC(=O)c1cc(Cl)ccc1NC(=O)C1CCCCC1`, the growth inhibition was 23%. Same read-out and setting: to `O=C1/C(=C/c2ccccc2)CN(C(=O)CCN2CCOCC2)C/C1=C\c1ccccc1` belongs 73% (active); to `Cn1c(=O)ccc2c(=O)c3c(ccc4ccccc43)oc21`, -28.1%; to `c1ccc(-c2nnc(-c3ccccc3)c3nonc23)cc1`, 9.1%. Still for that read-out and setting: the result for `NC(Cc1ccc(OC(c2ccccc2)c2ccccc2)cc1)C(=O)O` (stereo not given) reads 0.75%. The same measure, in the same setting: the result for `CCOC1(c2ccccc2)c2ccccc2Sc2ccccc21` reads 5.5%; that for `CC(=O)OC(C)C1CCCC1OC(C)=O` (stereo not given), -9.95%.

Regarding `O=c1[nH]cnc2c(COCCO)c[nH]c12`, the growth inhibition was -19.5%.

Take `COc1ccccc1C1OC2=C(Nc3ccc([N+](=O)[O-])cc3N2)C1=O` (stereo not given): the growth inhibition was 27.9%. On the same count and under the same terms, the result for `COc1cccc(C2c3cc4c(cc3OC(N3CCCCC3)C2C)OCO4)c1O` (stereo not given) reads 0.15%; that for `CCC/C=N/NC(=O)c1ccc(OC)cc1`, -6.85%.

For `O=C1CCC2c3ccccc3NCN12` (stereo not given), the growth inhibition is -35.6%. The same measure, in the same setting: the result for `Cn1c(NC(=O)C(=O)NC23CC4CC(CC(C4)C2)C3)nc2ccccc21` reads -9.7%; that for `CCCc1[nH]nc(CCC(=O)N(Cc2ccccc2)Cc2ccccc2)c1CC`, 11.6%. Same read-out and setting: the result for `COC1OC(CO)C(O)C2OCCOCCOC3C(OC)OC(CO)C(O)C3OCCOCCOC12` (stereo not given) reads 5.9%; that for `CCCCCCC(=O)NC(O)C(Cl)(Cl)C(C)Cl` (stereo not given), -6.2%. Still for that read-out and setting: the result for `COc1ccc(N=C(N)N2CCCc3ccccc32)cc1` reads 0.55%; that for `CCCCCCCCCCCCCCCCCCCC/C=C/C1CC(=O)OC1=O` (stereo not given), 16.9%. In the case of `COS(=O)(=O)Cc1ccccc1`, the growth inhibition was -16.8%. With `O=C1CCCNC(=O)CCCN1`, the growth inhibition is -5.45%. `CCCN(CCC)CCCCCCCCN`: the growth inhibition was -3.2%. In the case of `Brc1ccc2nc(-c3ccccc3)c3ccccc3c2c1`, the growth inhibition was -2.35%.
